About 7,900 targets were measured; listed, in parts, are those with a hit and a random draw of the rest. About 0.6% of all pairs of compound and target were hits. A number with no mark means an inactive call.
Tests used:
Assay in all cases: log2 fold change, soluble protein after heating vs DMSO (PISA); higher = thermal stabilisation; K562 cells, 10 uM, 30 min; active = over 0.2 and 3.5 SD of the protein, either way, in both replicates (recomputed)
[1] = compound: CC1=C(C=C(C=C1)NC(=O)C2=CC(=CC=C2)C(C)(C)C#N)NC3=CC4=C(C=C3)N=CN(C4=O)C
Outline: (§1)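 Soluble protein was quantified by TMTpro 16plex LC-MS/MS after channel sums were equalised. It was obtained as the supernatant after 21,000xg for 90 min from pooled aliquots of K562 cells (2×10^6 cells/mL, 10 μM compound, 30 min) heated for 3 min across 48°C-58°C and extracted in PBS with 0.5% NP-40 at 4°C. Thermal stability values are relative to control samples and come from duplicates. They are given as log2 fold changes.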

[2] = compound: CC1=C(C=C(C=C1)NC(=O)C2=CC(=CC=C2)N(C)C)NC(=O)C3=CC=C(C=C3)O
Outline: as §1

[3] = compound: CC1=CC=C(C=C1)SC2=C3C=C(SC3=CN=C2)C(=O)N
Outline: as §1

[4] = compound: CC1=NC(=CC=C1)C2=C(N=C(N2)C(C)(C)C)C3=CC4=NC=CN=C4C=C3
Outline: as §1

Nexturastat A = compound: CCCCN(Cc1ccc(C(=O)NO)cc1)C(=O)Nc1ccccc1 [Nexturastat A]
Outline: as §1

vemurafenib = compound: CCCS(=O)(=O)Nc1ccc(F)c(C(=O)c2c[nH]c3ncc(-c4ccc(Cl)cc4)cc23)c1F [vemurafenib]
Outline: as §1

[5] = compound: CCCS(=O)(=O)Nc1ccc(F)c(C(=O)c2c[nH]c3ncc(Cl)cc23)c1F
Outline: as §1

[6] = compound: CCCc1cc(C)[nH]c(=O)c1CNC(=O)c1cc(-c2ccnc(N3CCN(C)CC3)c2)cc2c1cnn2C(C)C
Outline: as §1

givinostat = compound: CCN(CC)Cc1ccc2cc(COC(=O)Nc3ccc(C(=O)NO)cc3)ccc2c1 [givinostat]
Outline: as §1

barasertib = compound: CCN(CCCOc1ccc2c(Nc3cc(CC(=O)Nc4cccc(F)c4)[nH]n3)ncnc2c1)CCOP(=O)(O)O [barasertib]
Outline: as §1

UniProt Q8N1S5, sequence (Q8N1S5 whole entry, looked up): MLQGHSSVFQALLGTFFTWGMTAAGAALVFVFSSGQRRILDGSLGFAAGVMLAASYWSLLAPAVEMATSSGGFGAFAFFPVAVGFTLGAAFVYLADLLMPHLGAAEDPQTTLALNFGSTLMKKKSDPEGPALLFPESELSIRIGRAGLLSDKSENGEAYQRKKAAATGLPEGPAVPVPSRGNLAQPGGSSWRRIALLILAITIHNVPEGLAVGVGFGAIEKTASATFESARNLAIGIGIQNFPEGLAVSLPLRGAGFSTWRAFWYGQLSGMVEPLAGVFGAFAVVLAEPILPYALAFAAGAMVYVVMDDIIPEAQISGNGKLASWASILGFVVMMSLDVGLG
UniProt P30626, sequence (P30626 whole entry, looked up): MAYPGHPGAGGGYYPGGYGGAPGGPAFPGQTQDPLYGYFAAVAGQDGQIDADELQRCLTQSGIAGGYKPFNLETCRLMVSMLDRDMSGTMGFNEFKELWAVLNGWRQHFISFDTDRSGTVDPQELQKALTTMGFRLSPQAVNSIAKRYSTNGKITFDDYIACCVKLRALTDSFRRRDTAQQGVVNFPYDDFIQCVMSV
UniProt Q8NEF9, sequence (Q8NEF9 whole entry, looked up): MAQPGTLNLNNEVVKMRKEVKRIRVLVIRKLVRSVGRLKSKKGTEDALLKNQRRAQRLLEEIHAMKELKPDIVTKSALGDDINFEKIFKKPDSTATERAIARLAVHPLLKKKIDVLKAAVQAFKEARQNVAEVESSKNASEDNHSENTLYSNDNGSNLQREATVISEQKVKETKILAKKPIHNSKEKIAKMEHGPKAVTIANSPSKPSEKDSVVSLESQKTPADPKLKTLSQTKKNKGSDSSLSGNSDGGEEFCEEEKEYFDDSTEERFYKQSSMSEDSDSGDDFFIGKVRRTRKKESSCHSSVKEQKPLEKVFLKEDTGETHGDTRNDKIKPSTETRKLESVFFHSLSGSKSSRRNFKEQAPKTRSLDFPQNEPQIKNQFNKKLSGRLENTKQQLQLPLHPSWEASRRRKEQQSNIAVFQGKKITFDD
UniProt O95772, sequence (O95772 whole entry, looked up): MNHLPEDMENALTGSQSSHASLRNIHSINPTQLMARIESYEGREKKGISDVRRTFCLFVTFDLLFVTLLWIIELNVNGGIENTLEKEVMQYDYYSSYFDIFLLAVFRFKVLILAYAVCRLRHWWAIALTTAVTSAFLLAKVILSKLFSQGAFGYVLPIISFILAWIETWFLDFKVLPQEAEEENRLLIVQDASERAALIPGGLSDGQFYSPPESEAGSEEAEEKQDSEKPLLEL
UniProt Q9C0B7, sequence (Q9C0B7 whole entry, looked up): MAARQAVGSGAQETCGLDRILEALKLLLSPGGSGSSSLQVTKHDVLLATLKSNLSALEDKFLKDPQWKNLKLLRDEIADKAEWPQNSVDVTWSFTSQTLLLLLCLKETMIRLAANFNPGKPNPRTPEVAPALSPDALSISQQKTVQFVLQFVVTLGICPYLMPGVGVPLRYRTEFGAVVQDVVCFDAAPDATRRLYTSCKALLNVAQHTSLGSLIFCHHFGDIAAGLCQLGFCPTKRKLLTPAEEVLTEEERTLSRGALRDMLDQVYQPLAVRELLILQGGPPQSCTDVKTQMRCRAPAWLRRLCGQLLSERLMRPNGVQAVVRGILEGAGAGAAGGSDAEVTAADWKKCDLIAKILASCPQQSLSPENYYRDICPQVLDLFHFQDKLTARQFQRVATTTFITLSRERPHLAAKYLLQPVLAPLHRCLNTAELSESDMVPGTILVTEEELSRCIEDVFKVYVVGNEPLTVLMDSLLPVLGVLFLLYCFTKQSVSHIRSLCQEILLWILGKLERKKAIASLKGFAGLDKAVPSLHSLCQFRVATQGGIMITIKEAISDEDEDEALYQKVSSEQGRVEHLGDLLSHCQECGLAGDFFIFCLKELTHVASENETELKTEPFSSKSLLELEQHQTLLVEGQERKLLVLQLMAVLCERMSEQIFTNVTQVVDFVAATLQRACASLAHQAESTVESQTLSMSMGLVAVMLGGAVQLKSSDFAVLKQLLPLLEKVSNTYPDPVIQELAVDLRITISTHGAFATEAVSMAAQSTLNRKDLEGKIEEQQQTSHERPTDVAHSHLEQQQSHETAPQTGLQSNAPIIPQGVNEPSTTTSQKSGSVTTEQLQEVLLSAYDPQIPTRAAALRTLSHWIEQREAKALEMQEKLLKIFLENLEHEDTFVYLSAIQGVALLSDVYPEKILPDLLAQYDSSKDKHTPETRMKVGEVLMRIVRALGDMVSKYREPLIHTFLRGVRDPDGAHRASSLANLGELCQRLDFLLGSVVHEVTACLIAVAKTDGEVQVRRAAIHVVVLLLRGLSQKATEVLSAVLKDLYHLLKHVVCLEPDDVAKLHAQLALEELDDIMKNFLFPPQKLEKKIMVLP
UniProt Q8IWZ8, sequence (Q8IWZ8 whole entry, looked up): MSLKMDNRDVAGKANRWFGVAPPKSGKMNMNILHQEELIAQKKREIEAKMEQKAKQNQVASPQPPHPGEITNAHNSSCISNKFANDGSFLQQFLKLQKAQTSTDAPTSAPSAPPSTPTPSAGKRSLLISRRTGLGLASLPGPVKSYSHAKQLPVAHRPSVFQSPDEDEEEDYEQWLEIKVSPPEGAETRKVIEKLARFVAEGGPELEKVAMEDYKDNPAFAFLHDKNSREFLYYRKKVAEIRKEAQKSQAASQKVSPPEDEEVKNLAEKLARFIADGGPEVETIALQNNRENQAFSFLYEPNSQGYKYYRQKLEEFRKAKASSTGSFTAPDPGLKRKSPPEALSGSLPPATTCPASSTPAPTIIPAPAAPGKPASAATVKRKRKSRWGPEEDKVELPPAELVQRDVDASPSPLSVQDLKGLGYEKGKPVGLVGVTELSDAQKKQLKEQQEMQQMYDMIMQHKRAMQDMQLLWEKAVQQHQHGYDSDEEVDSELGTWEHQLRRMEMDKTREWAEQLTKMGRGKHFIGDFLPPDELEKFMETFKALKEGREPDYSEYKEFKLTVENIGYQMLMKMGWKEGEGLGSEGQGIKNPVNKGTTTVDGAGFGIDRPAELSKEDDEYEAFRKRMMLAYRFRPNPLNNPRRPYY
UniProt Q66K14, sequence (Q66K14 whole entry, looked up): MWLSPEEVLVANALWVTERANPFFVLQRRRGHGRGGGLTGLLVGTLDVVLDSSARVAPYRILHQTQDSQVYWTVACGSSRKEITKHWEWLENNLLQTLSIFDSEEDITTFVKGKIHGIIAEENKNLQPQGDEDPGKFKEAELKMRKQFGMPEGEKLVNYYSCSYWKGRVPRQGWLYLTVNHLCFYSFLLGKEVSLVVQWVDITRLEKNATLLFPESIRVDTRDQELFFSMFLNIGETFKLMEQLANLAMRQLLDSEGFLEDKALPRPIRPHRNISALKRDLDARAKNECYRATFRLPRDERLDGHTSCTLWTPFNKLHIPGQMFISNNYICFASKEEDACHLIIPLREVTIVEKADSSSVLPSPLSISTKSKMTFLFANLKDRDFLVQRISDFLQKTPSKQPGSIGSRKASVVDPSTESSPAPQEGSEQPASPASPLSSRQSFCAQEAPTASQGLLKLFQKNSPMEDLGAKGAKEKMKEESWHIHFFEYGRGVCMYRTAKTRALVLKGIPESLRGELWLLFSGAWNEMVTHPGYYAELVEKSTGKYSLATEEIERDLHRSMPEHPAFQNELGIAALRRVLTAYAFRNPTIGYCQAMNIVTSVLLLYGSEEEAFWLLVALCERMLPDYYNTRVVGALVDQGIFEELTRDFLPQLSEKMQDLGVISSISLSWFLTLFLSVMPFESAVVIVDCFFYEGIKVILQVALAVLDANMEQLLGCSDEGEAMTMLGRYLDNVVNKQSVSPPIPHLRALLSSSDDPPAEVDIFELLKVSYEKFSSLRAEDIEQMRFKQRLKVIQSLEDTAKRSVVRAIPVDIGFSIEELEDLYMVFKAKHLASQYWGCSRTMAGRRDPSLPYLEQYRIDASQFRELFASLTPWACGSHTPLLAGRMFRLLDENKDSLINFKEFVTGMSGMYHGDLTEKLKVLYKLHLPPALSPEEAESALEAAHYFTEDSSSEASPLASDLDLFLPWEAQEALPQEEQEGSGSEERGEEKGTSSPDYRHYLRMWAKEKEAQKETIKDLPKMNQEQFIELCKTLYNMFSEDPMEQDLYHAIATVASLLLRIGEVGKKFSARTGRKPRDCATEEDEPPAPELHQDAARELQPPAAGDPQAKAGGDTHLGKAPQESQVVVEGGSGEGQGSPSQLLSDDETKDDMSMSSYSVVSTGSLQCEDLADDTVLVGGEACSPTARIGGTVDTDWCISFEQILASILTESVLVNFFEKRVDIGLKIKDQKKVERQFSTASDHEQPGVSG
UniProt Q9UHB9, sequence (Q9UHB9 whole entry, looked up): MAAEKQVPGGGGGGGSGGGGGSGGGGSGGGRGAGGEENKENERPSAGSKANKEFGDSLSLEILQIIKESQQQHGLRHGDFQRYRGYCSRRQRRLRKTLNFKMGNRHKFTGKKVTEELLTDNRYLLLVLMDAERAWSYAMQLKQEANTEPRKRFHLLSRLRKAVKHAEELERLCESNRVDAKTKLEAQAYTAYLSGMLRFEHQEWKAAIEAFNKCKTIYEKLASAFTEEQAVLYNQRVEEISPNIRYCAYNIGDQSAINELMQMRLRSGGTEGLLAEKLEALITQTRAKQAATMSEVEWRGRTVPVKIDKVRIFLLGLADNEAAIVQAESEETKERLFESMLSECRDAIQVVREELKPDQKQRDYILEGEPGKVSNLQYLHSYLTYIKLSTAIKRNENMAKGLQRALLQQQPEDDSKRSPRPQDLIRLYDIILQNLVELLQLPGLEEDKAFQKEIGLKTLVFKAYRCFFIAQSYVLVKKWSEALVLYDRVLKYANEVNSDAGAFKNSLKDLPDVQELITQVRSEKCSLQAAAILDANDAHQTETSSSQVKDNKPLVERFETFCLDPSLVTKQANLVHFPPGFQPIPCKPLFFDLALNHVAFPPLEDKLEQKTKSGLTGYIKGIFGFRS
UniProt Q9BYN0, sequence (Q9BYN0 whole entry, looked up): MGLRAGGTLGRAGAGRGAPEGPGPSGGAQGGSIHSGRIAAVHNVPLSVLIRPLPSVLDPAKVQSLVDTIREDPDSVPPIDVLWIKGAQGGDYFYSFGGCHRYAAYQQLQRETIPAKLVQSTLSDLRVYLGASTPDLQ

| Target | log2 fold change [1] | log2 fold change [2] | log2 fold change [3] | log2 fold change [4] | log2 fold change (Nexturastat A) | log2 fold change (vemurafenib) | log2 fold change [5] | log2 fold change [6] | log2 fold change (givinostat) | log2 fold change (barasertib) |
| --- | --- | --- | --- | --- | --- | --- | --- | --- | --- | --- |
| SPTBN1 (UniProt Q01082) | 0.018 | 0.02 | 0.004 | -0.036 | 0.088 | 0.058 | 0.006 | 0.051 | 0.049 | 0.019 |
| STARD3NL (UniProt O95772) | 0.01 | -0.002 | 0.056 | 0.076 | -0.12 | 0.02 | 0.048 | -0.021 | 0.009 | -0.027 |
| SRFBP1 (UniProt Q8NEF9) | 0.008 | -0.019 | -0.127 | -0.025 | 0.111 |  | -0.012 | -0.012 | -0.061 | -0.045 |
| TACC2 (UniProt O95359) | -0.015 | -0.058 | 0.16 |  |  | 0.032 | -0.054 | -0.085 | -0.284 (active) | 0.012 |
| SRI (UniProt P30626) | 0.035 | -0.092 | 0.094 | 0.037 | -0.073 | 0.092 | 0.045 | -0.055 | -0.03 | 0.107 |
| TIAL1 isoform 2 (UniProt Q01085) | -0.009 | 0.015 | -0.019 | 0.08 | 0.005 | 0.023 | 0.002 | -0.007 | -0.022 | -0.021 |
| SNX11 (UniProt Q9Y5W9) | -0.008 | 0.012 | -0.003 | 0.043 | 0.014 | 0.043 | 0.025 | 0.022 | -0.006 | 0.019 |
| SPAST (UniProt Q9UBP0) | -0.032 | -0.05 | 0.049 | 0.029 | -0.047 | 0.068 | 0.021 | 0.062 | 0.074 | 0.045 |
| SYNE2 isoform 2 (UniProt Q8WXH0) | -0.084 | 0.014 | 0.064 | -0.131 |  | -0.04 | 0 | -0.171 | 0.43 | 0.079 |
| SLC35A1 (UniProt P78382) | -0.027 | 0 | -0.045 | 0.06 | -0.037 | 0.382 (active) | 0 | -0.07 | -0.024 | -0.05 |
| TBC1D23 (UniProt Q9NUY8) | 0.029 | -0.038 | 0.005 | 0.005 | -0.071 | 0.035 | 0.034 | -0.074 | 0.006 | 0.041 |
| SNX15 (UniProt Q9NRS6) | -0.25 | -0.009 | -0.015 | -0.089 |  | -0.122 | -0.021 | 0.061 |  | 0.012 |
| SRXN1 (UniProt Q9BYN0) | -0.149 | 0.01 | 0.04 | 0.089 | -0.036 | 0.142 | 0.017 | -0.027 |  | 0.012 |
| SMARCE1 (UniProt Q969G3) | -0.025 | -0.058 | -0.003 | 0.074 | 0.121 | -0.123 | 0.085 | -0.522 | 0.028 | 0.042 |
| STK26 (UniProt Q9P289) | -0.083 | -0.037 | 0.068 | 0.015 | 0.044 | -0.04 | -0.03 | 0.014 | 0.086 | 0.08 |
| TANGO6 (UniProt Q9C0B7) | 0.069 | -0.006 | 0.039 | 0.031 | -0.051 |  | 0.068 | -0.052 | 0.131 | 0.048 |

| Target | log2 fold change [1] | log2 fold change [2] | log2 fold change [3] | log2 fold change [4] | log2 fold change (Nexturastat A) | log2 fold change (vemurafenib) | log2 fold change [5] | log2 fold change [6] | log2 fold change (givinostat) | log2 fold change (barasertib) |
| --- | --- | --- | --- | --- | --- | --- | --- | --- | --- | --- |
| SMCHD1 (UniProt A6NHR9) | -0.067 | 0 | 0.089 | -0.039 | 0.126 | 0.057 | 0.141 | 0.155 | 0.101 | -0.168 |
| TBC1D20 isoform 3 (UniProt Q96BZ9) | -0.048 | 0.04 | 0.128 | 0.037 | 0 | 0.083 | 0.166 | -0.14 | 0.076 | 0.034 |
| TK1 (UniProt K7ERV3) | -0.185 | -0.055 | -0.273 |  | -0.178 | -0.077 | -0.009 | -0.149 |  | 0.088 |
| TIMM44 (UniProt O43615) | 0.048 | -0.028 | 0.091 | 0.074 | -0.052 | -0.002 | 0.12 | -0.096 | -0.013 | 0.055 |
| SUGP1 (UniProt Q8IWZ8) | -0.006 | -0.021 | 0.033 | 0.065 | 0.056 | 0.121 | 0.096 | -0.001 | 0.095 | 0.068 |
| TAOK1 (UniProt Q7L7X3) | -0.009 | 0.007 | -0.005 | -0.013 | 0.065 | 0.023 | 0.011 | -0.048 | 0.001 | 0.009 |
| TBC1D9B (UniProt Q66K14) | -0.028 | 0.116 | 0.05 | -0.032 | 0.361 (active) | 0.095 | 0.048 | -0.189 | 0.002 | 0.04 |
| SMIM20 isoform 2 (UniProt Q8N5G0) | 0.01 | 0.008 | -0.052 |  | 0.006 | 0.148 | -0.059 | -0.024 | -0.102 | -0.026 |
| TENT5C (UniProt Q5VWP2) | -0.011 | 0.037 | -0.019 | 0.088 |  | 0.097 | 0.005 | -0.137 | 0.014 | 0.01 |
| SNX6 (UniProt Q9UNH7) | -0.04 | -0.016 | 0.019 | 0.021 | -0.025 | -0.003 | 0.076 | 0.006 | 0.077 | 0.079 |
| TGFBR1 isoform 2 (UniProt P36897) | -0.112 | 0.023 | -0.058 |  | 0.038 | 0.044 | 0.028 | -0.062 | 0.07 | -0.028 |
| SRP68 (UniProt Q9UHB9) | 0.028 | -0.062 | 0 | 0.018 | 0.125 | 0.063 | 0.091 | 0.064 | 0.075 | 0.078 |
| SLC39A11 (UniProt Q8N1S5) | 0.046 | 0.372 | -0.057 | 0.045 |  | 0.055 | -0.026 | -0.009 | 0.074 | -0.002 |
| STARD7 (UniProt Q9NQZ5) | 0.061 | 0.015 | 0.004 | -0.01 | -0.053 | 0 | -0.033 | 0.024 | -0.029 | -0.008 |
| SOX5 (UniProt P35711) | -0.125 | 0.004 | -0.144 | 0.02 |  | -0.05 | -0.063 | 0.042 | 0.013 | -0.119 |

Source: the supplement of paper PMC10849652
